A short description of test [1]: binders of probe aFSTL3 on microarray, primary screen, stem cell growth factor project, biochemical, small-molecule microarray, fluorescence 635/667 (AID 1064).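 Also: measures binding of the biotinylated anti-FSTL3 antibody to printed compounds.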 The note with it: higher = more signal.
Test [2] is described as follows: binders from COS7 lysate, DM2A8 probe, primary screen, torsin A project, cell lysate, small-molecule microarray, fluorescence 635/667 (AID 1065). The note with it: higher = more signal, COS7 lysate expressing mutant human TOR1A.
The nature of test [3]: binders of probe aFGF2 on microarray, primary screen, stem cell growth factor project, biochemical, small-molecule microarray, fluorescence 635/667 (AID 1067).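 Also: measures binding of biotinylated aFGF2 protein to printed compounds on slides; z-score merges feature fluorescence and signal-to-noise across triplicate slides.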 The note with it: higher = more signal.
Test [4] is described as follows: binders of probe aFGF10 on microarray, primary screen, stem cell growth factor project, biochemical, small-molecule microarray, fluorescence 635/667 (AID 1071).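 Also: score merges 667 nm spot intensity and signal to noise from triplicate slides.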 The note with it: higher = more signal.
The target in test [5] is Neurogenic locus notch homolog protein 2 (Homo sapiens) (UniProt Q04721). The test is described as follows: Notch2 binders on small-molecule microarrays, primary screen, biochemical, small-molecule microarray, 635 nm fluorescence, stem cell growth factors (AID 1073). The note with it: Notch2 binding, higher = more signal.
The target in test [6] is Pro-neuregulin-1, membrane-bound isoform (Homo sapiens) (UniProt Q02297). Kind of test: NRG1 binders on small-molecule microarrays, primary screen, psychiatric disease protein project, biochemical, small-molecule microarray, fluorescence 635/667 (AID 1075).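 Also: score combines 667 nm spot fluorescence with signal to noise.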 The note with it: NRG1 binding, 635 nm fluorescence, higher = more signal.
In test [7] the test system is Neuregulin-1 EGF-like domain. Kind of test: binders of neuregulin-1 EGF-like domain, primary screen, biochemical, small-molecule microarray, 635 nm fluorescence (AID 1081).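 Also: binding of the protein to compounds printed on small-molecule microarray slides.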 The note with it: small-molecule microarray binding, higher = more signal.
A short description of test [8]: FRG1 promoter luciferase signal modulators, primary screen, FRG1 inhibition for FSHD, cell-based, C2C12 myotubes, firefly/Renilla luciferase, luminescence (AID 1084). The note with it: higher = more signal, called active from +8 up or from −8 down.
Test [9] is described as follows: binders of probe aFST on microarray, primary screen, stem cell growth factor project, biochemical, small-molecule microarray, fluorescence 635/667 (AID 1086).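 Also: score merges 667 nm fluorescence with signal-to-noise of each printed compound spot.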 The note with it: higher = more signal.
Test [10] can be described thus: binders of probe aHhip on microarray, primary screen, stem cell growth factor project, biochemical, small-molecule microarray, fluorescence 635/667 (AID 1087).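 Also: score merges spot fluorescence at 667nm with spot signal to noise ratio.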 The note with it: higher = more signal.
Test [11] concerns PRMT1 (protein arginine N-methyltransferase 1). Kind of test: PRMT1 binders on small-molecule microarrays, primary screen, biochemical, small-molecule microarray, 635 nm fluorescence (AID 1088).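 Also: binding of Prmt1 protein to compounds spotted on small-molecule microarray slides.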 The note with it: small-molecule microarray binding, higher = more signal.
Test [12] is described as follows: yeast growth modulation, basal conditions, primary screen, YJM789 clinical isolate, OD600, 24 h (AID 1089).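 Also: growth of clinical yeast isolate S. cerevisiae YJM 789 seeded 1000 cells per well; test concentration not given here.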 The note with it: S. cerevisiae YJM789 growth, higher = more signal, called active from +8 up or from −8 down.
A short description of test [13]: fission yeast growth modulation, primary screen, strain 972, OD600, 24 h, no modulator (AID 1090).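 Also: basal condition with compound alone and no growth modifier present; test concentration not given here.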 The note with it: S. pombe 972 growth, higher = more signal, called active from +8 up or from −8 down.
Test [14] is described as follows: S. cerevisiae growth modulation with rapamycin, primary screen, strain BY4716, OD600, 96 h (AID 1091). Also: test concentration not given here. The note with it: higher = more signal, called active from +8 up or from −8 down.
Test [15] concerns the target Torsin-1A-interacting protein 2 (Homo sapiens) (UniProt Q8NFQ8). Kind of test: LULL1 binders on small-molecule microarray, primary screen, cell lysate, human LULL1 lysate, 635/667 nm fluorescence (AID 1092).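 Also: score merges per-feature 667 nm fluorescence with signal-to-noise.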 The note with it: hLULL1 lysate binding, 635 nm fluorescence, higher = more signal.
Test [16] is described as follows: E. coli growth modulation, two-sided OD650, primary screen, E. coli filamentation project, strain DRC41, 24 h (AID 1093).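 Also: MC1000 strain lacking acrAB efflux and sulA so SOS filamentation is blocked; test concentration not given here.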 The note with it: OD650, 24 h, higher = more signal, called active from +8 up or from −8 down.
A short description of test [17]: small-molecule microarray binders of probe aLefty2, primary screen, biochemical, biotinylated probe, 635/667 nm fluorescence (AID 1094).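 Also: score merges spot fluorescence near 667 nm with spot signal-to-noise ratio.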 The note with it: higher = more signal.
The test system of test [18] is Noggin (protein binding on small-molecule microarray). Kind of test: Noggin binders on small-molecule microarray, primary screen, biochemical, 635/667 nm fluorescence (AID 1095).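 Also: score merges 667 nm feature fluorescence with signal to noise over triplicate slides.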 The note with it: 635 nm fluorescence, higher = more signal.
The target of test [19] is Neurogenic locus notch homolog protein 3 (Homo sapiens) (UniProt Q9UM47). Kind of test: NOTCH3 binders on small-molecule microarray, primary screen, biochemical, 635/667 nm fluorescence (AID 1096). The note with it: NOTCH3 binding, 635 nm fluorescence, higher = more signal.
Test [20] can be described thus: small-molecule microarray binders of probe aEGFR, primary screen, biochemical, biotinylated probe, 635/667 nm fluorescence (AID 1097).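 Also: probe is a biotinylated anti-EGFR antibody binding compounds printed on slides; score combines fluorescence near 667 nm and signal to noise of each spot.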 The note with it: higher = more signal.

SMILES strings stand for the structures. Calls of active or inactive are those of the source.

For nine compounds, composite z-score and z-score results are on record in PubChem BioAssay.

Sequence of Pro-neuregulin-1, membrane-bound isoform (Homo sapiens) (Q02297 whole entry, looked up, the tested form may be a part, canonical isoform): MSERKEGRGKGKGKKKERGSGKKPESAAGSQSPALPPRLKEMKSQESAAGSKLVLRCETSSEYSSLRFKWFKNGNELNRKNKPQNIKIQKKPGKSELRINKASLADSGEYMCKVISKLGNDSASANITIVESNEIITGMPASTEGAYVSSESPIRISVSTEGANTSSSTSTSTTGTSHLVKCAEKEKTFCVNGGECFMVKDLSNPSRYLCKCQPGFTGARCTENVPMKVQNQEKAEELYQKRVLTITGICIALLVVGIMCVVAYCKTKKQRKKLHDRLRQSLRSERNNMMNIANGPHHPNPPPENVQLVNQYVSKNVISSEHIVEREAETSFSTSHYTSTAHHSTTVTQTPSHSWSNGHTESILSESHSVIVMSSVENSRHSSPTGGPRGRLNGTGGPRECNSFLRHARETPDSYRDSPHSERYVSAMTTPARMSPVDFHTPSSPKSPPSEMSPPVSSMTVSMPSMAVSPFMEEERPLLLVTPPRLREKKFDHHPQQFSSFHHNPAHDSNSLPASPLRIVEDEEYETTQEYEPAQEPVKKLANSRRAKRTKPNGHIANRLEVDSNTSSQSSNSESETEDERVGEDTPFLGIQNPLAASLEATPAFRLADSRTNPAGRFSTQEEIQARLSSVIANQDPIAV
Sequence of Neurogenic locus notch homolog protein 2 (Homo sapiens) (Q04721 whole entry, looked up, canonical isoform): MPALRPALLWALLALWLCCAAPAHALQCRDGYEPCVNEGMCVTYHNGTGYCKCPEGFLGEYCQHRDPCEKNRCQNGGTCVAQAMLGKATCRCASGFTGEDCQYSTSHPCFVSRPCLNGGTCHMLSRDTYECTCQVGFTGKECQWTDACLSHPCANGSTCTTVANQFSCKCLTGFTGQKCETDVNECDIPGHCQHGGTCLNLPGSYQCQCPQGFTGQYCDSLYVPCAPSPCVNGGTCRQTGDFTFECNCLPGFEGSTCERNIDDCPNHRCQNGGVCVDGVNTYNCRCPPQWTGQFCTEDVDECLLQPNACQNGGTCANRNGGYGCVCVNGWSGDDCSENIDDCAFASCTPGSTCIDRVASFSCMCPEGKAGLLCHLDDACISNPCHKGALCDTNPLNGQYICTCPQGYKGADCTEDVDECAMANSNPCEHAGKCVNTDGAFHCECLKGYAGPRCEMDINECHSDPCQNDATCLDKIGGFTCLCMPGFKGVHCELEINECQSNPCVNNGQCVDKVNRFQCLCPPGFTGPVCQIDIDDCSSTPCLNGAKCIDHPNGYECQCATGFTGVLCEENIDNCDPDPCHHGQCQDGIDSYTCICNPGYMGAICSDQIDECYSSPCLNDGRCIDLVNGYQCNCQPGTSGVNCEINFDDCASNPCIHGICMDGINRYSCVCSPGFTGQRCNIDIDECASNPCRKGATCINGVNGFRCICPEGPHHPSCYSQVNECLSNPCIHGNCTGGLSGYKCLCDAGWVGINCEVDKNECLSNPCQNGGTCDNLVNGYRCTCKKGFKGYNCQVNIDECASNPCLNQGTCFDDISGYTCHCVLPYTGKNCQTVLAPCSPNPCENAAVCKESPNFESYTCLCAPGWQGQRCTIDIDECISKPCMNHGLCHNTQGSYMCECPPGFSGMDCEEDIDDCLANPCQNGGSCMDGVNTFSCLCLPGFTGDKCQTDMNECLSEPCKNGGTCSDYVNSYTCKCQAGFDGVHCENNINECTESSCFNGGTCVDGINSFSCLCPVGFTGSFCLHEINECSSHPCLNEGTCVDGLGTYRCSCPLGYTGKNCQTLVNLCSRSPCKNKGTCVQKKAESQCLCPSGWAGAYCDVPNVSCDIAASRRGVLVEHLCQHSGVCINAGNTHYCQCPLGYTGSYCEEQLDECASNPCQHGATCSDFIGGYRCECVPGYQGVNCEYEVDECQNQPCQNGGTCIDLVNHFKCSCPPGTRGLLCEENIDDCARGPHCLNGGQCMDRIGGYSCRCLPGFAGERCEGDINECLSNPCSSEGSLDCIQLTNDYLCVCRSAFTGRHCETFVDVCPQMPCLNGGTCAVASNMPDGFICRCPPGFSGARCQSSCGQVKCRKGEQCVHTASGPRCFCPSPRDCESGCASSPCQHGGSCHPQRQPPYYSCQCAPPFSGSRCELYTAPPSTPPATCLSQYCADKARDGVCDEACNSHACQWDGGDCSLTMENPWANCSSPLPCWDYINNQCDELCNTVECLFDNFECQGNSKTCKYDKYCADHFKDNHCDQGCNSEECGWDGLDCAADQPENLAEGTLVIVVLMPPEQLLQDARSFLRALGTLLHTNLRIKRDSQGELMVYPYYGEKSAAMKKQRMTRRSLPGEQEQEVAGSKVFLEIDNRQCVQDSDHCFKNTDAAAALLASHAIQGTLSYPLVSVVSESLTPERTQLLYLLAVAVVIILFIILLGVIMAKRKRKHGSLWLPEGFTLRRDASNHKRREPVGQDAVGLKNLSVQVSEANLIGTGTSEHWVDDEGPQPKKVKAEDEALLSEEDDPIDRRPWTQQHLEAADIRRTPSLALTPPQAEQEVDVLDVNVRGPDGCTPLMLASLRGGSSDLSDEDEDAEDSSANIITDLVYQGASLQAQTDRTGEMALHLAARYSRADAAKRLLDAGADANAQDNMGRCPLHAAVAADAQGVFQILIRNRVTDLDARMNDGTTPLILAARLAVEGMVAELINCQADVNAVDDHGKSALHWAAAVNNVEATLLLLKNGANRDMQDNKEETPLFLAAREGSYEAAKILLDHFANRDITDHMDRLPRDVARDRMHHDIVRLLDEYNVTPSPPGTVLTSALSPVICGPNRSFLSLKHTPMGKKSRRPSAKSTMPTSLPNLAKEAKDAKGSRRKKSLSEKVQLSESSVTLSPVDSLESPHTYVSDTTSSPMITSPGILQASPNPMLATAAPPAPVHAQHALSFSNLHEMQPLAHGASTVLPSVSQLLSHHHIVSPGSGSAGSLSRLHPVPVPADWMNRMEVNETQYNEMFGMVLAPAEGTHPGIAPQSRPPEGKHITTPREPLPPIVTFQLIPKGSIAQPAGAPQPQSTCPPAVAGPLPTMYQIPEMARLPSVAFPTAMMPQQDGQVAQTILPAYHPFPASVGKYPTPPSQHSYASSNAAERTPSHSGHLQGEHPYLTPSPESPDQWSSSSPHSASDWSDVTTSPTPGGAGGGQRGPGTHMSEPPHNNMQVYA
Sequence of Torsin-1A-interacting protein 2 (Homo sapiens) (Q8NFQ8 whole entry, looked up): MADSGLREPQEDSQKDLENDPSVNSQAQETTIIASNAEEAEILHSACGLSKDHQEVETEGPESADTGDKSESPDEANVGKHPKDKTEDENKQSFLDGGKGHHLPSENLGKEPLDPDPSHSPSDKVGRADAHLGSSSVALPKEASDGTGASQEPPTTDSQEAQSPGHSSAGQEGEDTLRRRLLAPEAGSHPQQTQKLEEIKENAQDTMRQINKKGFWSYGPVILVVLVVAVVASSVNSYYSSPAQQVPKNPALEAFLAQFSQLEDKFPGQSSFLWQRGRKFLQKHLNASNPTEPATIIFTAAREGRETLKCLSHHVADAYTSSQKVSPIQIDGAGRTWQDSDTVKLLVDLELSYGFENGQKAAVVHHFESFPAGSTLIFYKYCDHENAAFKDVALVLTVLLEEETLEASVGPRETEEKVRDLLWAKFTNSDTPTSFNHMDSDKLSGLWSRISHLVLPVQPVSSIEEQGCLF

Take `O=C1C=C[C@@H](O)[C@@H]2[C@@H]3C(=O)N(c4cccc(Oc5ccccc5)c4)C(=O)[C@@H]3CC[C@@H]12`: the composite z-score in [1] was -0.575; in test [2] it was -0.285; in test [3], -0.0527; in [4], -0.102; in [5], 0.493; in [6], -0.04. Also, the composite z-score in test [7] is 0.588; in test [9] it was 0.241; in test [10], -0.274; in test [11] it was 0.491; in test [15], 0.36; in [17], -0.204. In addition, the composite z-score amounted to 0.403 in [18], 0.477 in test [19] and 0.0443 in [20]. Further, the z-score in [8] was 0.485 (inactive); in test [12], 0.162 (inactive); in [13], -0.753 (inactive); in test [14] it was -0.0875 (inactive); in test [16] it was 0.533 (inactive).

`CC(=O)OC[C@H]1O[C@H](CC=NOC[C@@H](O)[C@H]2O[C@@H]3OC(C)(C)O[C@@H]3[C@H]2O)C=C[C@@H]1OC(C)=O`: the composite z-score in [1] is -0.373; in test [2], -0.487; in test [3], 0.138; in [4], 0.416; in [5], 1.04; in test [6], 0.758. In addition, the composite z-score is 1.13 in test [7]; 0.265 in test [9]; -0.0844 in test [10]; 0.739 in test [11]; 2.25 in [15]; -0.0708 in test [17]. The composite z-score was 0.441 in test [18], 0.492 in test [19] and -0.0035 in test [20]. For the same compound, the z-score in test [8] was -0.008 (inactive); in test [12], 0.561 (inactive); in [13], 1.09 (inactive); in test [14], 0.541 (inactive); in [16], 0.72 (inactive).

In the case of `COc1ccc(COC(=O)NN=C2C[C@@H](O)[C@@H](O)[C@@H]3[C@@H]4C(=O)N([C@@H](C)c5ccccc5)C(=O)[C@@H]4CC[C@@H]23)cc1`, the composite z-score in test [1] was -0.513; in [2], 0.419; in test [3], -0.114; in [4] it was 0.042; in test [5] it was 0.199; in test [6], 0.0605. For the same compound, the composite z-score in test [7] was -0.38; in test [9], 0.275; in test [10] it was -0.0994; in test [11] it was -0.0948; in [15], -0.0022; in test [17], 0.0378. The composite z-score is 0.574 in test [18], 0.128 in test [19] and -0.103 in [20]. In addition, the z-score in [8] is 0.497 (inactive); in [12] it was -0.735 (inactive); in test [13], 0.207 (inactive); in [14], -0.206 (inactive); in test [16], 0.918 (inactive).

`C[C@@H]1CC[C@H]2C(=O)OC(CN3C(=O)c4ccccc4C3=O)CN2[C@H]1c1ccc(Br)cc1` (stereo not given in full): the composite z-score is -0.138 in test [1]; 1 in test [2]; -0.133 in test [3]; 0.0468 in test [4]; 0.315 in [5]; 0.48 in [6]. In addition, the composite z-score was -0.429 in test [7]; 0.362 in test [9]; -0.132 in test [10]; 0.658 in [11]; 1.38 in [15]; -0.185 in test [17]. Also, the composite z-score in [18] is -0.263; in test [19] it was 0.361; in test [20] it was -0.0703. The z-score in [8] is 1.11 (inactive); in test [12] it was 0.341 (inactive); in test [13], 0.35 (inactive); in [14], -0.338 (inactive); in test [16], 0.725 (inactive).

As for `CC(=O)OC[C@H]1O[C@H](CC=NOC(C)CN2CCCCc3nc(C)c(C)cc32)C=C[C@@H]1OC(C)=O` (stereo not given in full), the composite z-score is -0.349 in test [1]; 2.35 in test [2]; -0.071 in [3]; 0.325 in [4]; 0.965 in test [5]; 0.0843 in test [6]. Besides, the composite z-score in test [7] stood at 0.978; in test [9], 0.0013; in test [10], 0.158; in test [11], 1.54; in test [15] it was 1.51; in [17], 0.176. In addition, the composite z-score in test [18] is 1.13; in test [19] it was 1.01; in test [20], 0.43. In addition, the z-score in test [8] is 0.851 (inactive); in test [12], -0.814 (inactive); in test [13] it was -0.0245 (inactive); in [14], -0.151 (inactive); in [16], 0.522 (inactive).

Consider `O=C1C2=CC[C@H]3C(=O)N(C[C@@H]4CCCO4)C(=O)[C@H]3[C@H]2[C@H](O)[C@@H]2O[C@H]12`, for which the composite z-score in test [1] is -0.275; in test [2], 0.191; in test [3] it was -0.0878; in test [4], 0.111; in [5] it was -0.0143; in test [6], -0.209. The composite z-score in test [7] was 0.75; in test [9] it was -0.258; in test [10] it was -0.145; in test [11], 0.514; in test [15], -0.553; in test [17], -0.126. In addition, the composite z-score was -0.0904 in [18], -0.264 in [19] and -0.0565 in [20]. Further, the z-score in test [8] is -1.42 (inactive); in test [12] it was 0.0382 (inactive); in [13], -0.722 (inactive); in test [14], 0.109 (inactive); in test [16], -0.0137 (inactive).

With `COC(=O)[C@H](C)NC(=O)CC=C[C@@H](C)[C@@H]1C=C[C@H](O)[C@@H](CO)O1`, the composite z-score in [1] is -0.636; in test [2] it was 0.677; in [3], -0.134; in [4], 0.538; in [5] it was 0.0931; in test [6], -0.419. Moreover, the composite z-score in test [7] was 0.655; in test [9], 0.258; in test [10], -0.0645; in test [11], 0.854; in test [15] it was 0.248; in test [17], -0.0381. In addition, the composite z-score turned out to be 1.34 in test [18], 0.873 in test [19] and 0.241 in test [20]. Moreover, the z-score in test [8] is 0.439 (inactive); in test [12], 0.351 (inactive); in [13], 0.245 (inactive); in test [14] it was 0.358 (inactive); in [16] it was 1.02 (inactive).

As to `O=C1[C@H]2[C@H]3[C@H](O)[C@H](O)CC(=NOCc4ccccc4)[C@H]3CC[C@H]2C(=O)N1C1CCCCC1`, the composite z-score in test [1] was -0.483; in test [2], 0.357; in test [3] it was -0.0934; in [4], 0.412; in test [5], 0.691; in test [6], 0.195. Moreover, the composite z-score in test [7] was 1.03; in test [9], 0.404; in test [10], -0.0645; in test [11] it was 0.542; in test [15], 1.23; in [17], -0.162. The composite z-score is 0.423 in [18], 1.14 in [19] and -0.0691 in test [20]. Further, the z-score in test [8] is 0.111 (inactive); in [12], -0.577 (inactive); in test [13], -0.355 (inactive); in [14], -0.858 (inactive); in test [16], 0.119 (inactive).

Consider `CON(C)C(=O)c1nnc2c(n1)[nH]c1ccccc12`, for which the composite z-score in test [1] was -0.262; in [2] it was 0.668; in test [3] it was -0.165; in [4], 0.494; in test [5], 0.448; in [6], 0.0309. For the same compound, the composite z-score in test [7] was 0.823; in test [9], -0.128; in [10] it was -0.323; in test [11], 0.194; in test [15], 0.3; in test [17] it was -0.0931. Moreover, the composite z-score in test [18] is 0.586; in test [19], 0.483; in [20], -0.121. For the same compound, the z-score was 168 (active) in test [8]; -0.545 (inactive) in test [12]; 0.577 (inactive) in test [13]; -0.298 (inactive) in [14]; 0.816 (inactive) in test [16].
